For 66 compounds, max response results are on record in PubChem BioAssay AID2314 (National Center for Advancing Translational Sciences (NCATS), 2010).

Out of some 300,000 compounds screened, about 37,000 (12%) were called active. Many of the other results were omitted from the sample, so actives are more common in it than they were. Unmarked numbers belong to inactive results. Cut-off read from the data, not from the text of the source: active = max response mostly above about 13% (no sharp cut-off); inactive = mostly below about 14%.

A short description of the assay: Cycloheximide Counterscreen for Small Molecule Inhibitors of Shiga Toxin. Note: read at 38.3 µM for the half of the compounds with a filed dose; 0% is about no effect. The note with it: cell reporter, cycloheximide protein synthesis inhibition counterscreen; stronger effect = higher value.
On to `CN(Cc1nc2ccccc2s1)C(=O)c1ccc(F)cc1`, for which the max response is 14.2%.
As for `CC(C)Nc1nnc(SCC(=O)/C=C2\N(C)c3ccccc3C2(C)C)s1`, the max response is 5.97%.
Consider `Cc1ccc(S(=O)(=O)N2CCN(CC(=O)N/N=C/c3ccc(Br)s3)CC2)cc1`, for which the max response was -1.09%.
Regarding `O=c1oc(-c2ccco2)nc2sc3c(c12)CCCCC3`, the max response was 15% (active).
`COc1cc(NC(=O)CCS(=O)(=O)c2ccc3c(c2)oc(=O)n3C)cc(OC)c1`: the max response was -9.36%.
The value for `CC1=C[C@H]2Cc3cc(C)cc(C)c3S(=O)(=O)[C@@H]2C=C1` was -2.12%; that for `COc1ccc(-c2cn(-c3ccc(C)cc3)c(=O)n2CC(=O)Nc2ccc(OC)c(OC)c2)cc1` was 12.3%.
As for `Cc1ccccc1Nc1c(-c2ccccc2)nc2ncccn12`, the max response was -1.21%.
Regarding `O=C(NCc1ccccn1)Nc1ccc(F)cc1`, the max response is -3.36%.
To `CCN(C(=O)Cc1nc(N)n[nH]1)C1(C(=O)Nc2ccccc2)CCCCC1` belongs -6.07%.
To `Cc1ccc(-c2cccc([C@H]3[C@@H]4C=CC[C@@H](C)[C@@H]4C(=O)N3Cc3ccccc3)c2)cc1` belongs 2.34%; to `Clc1ccc(COn2c(-c3ccc(Cl)cc3Cl)nc3ncccc32)cc1`, -3.82%.
`COc1cccc(CNc2ncc(-c3ccccc3)n2C)c1`: the max response is 23.9% (active).
`COc1ccc(-n2c(O)c(C(C)=Nc3ccc4c(c3)CCC4)c(=O)[nH]c2=O)cc1`: the max response was -1.73%.
Regarding `CC(C)CNC(=O)C(=O)Nc1ccc(N(C)C)cc1`, the max response is 38.6% (active).
Take `COc1cc(/C=N/NC(=O)c2ccccc2)ccc1OS(=O)(=O)c1ccccc1`: the max response was 10%.
Consider `Cc1c(NC(=S)NCc2ccc(F)cc2)cccc1[N+](=O)[O-]`, for which the max response is -2.87%.
To `Cc1ccccc1CN(c1ccc(C(=O)NCC2CCCO2)cc1)S(C)(=O)=O` (stereo unspecified) belongs -5.23%; to `O=C(NCC(=O)N1CCN(c2ccccc2O)CC1)c1ccc2ccccc2c1`, 1.36%.
On to `Cc1ccc(C(=O)NNC(=O)c2cccs2)cc1`, for which the max response is 33.4% (active).
To `Cc1cccc(C)c1NC(=O)C(Cl)C(=O)c1ccccc1` (stereo unspecified) belongs -3.97%.
With `CN1CCN(c2ccc(NC(=O)c3ccc4c(c3)[nH]c(=O)n4Cc3ccc(F)cc3)cc2)CC1`, the max response is -2.44%.
With `C=CCSc1nnc(NC(=O)c2ccc(NC(C)=O)cc2)s1`, the max response is 14.5% (active).
On to `O=C(CCC1CCCC1)N=C1SC2CS(=O)(=O)CC2N1Cc1ccccc1` (stereo unspecified), for which the max response was 0.661%.
On to `COc1ccc2ccccc2c1/C=N/NC(=O)c1cc(C)[nH]n1`, for which the max response was -1.72%.
`CCc1nc(SCC(=O)Nc2ccccc2OC)n[nH]1`: the max response was -2%.
Turning to `Cc1ccc(S(=O)(=O)Nc2nc(C)cc(N/N=C/c3ccc(O)cc3)n2)cc1`, the max response is -2.44%.
Turning to `COc1ccc(Cn2c(=O)sc3ccccc32)cc1OC`, the max response was -0.76%.
Turning to `CCCC(=O)N1c2ccccc2NC2=C(C(=O)CCC2)C1c1ccc(F)cc1` (stereo unspecified), the max response was -1.45%.
As for `O=C(NNC(=O)C1CCCC1)c1ccc(F)cc1`, the max response was -5.73%.
For `CCOC(=O)C1(CCc2ccccc2)CCN(Cc2ccco2)CC1`, the max response was 8.52%.
`CCOC(=O)N1CCN(S(=O)(=O)c2ccc(-n3cnnn3)cc2)CC1`: the max response was -0.729%.
As for `O=C(NCCC1=CCCCC1)C1CCN(Cc2cnn(-c3ccccc3)c2-n2cccc2)CC1`, the max response is 18.2%.
Take `CCCSc1nc2[nH]ncc2c(=O)[nH]1`: the max response was -7.37%.
In the case of `O=C1Nc2ccccc2/C1=C/c1ccnc2ccccc12`, the max response is -4.29%.
Consider `CN1C2C=C(N(C(=O)c3ccc(Cl)cc3)c3ccccc3)CC1CC2` (stereo unspecified), for which the max response is -2.76%.
With `CC(C)(C)n1nc2c(c1NC(=O)c1cc3ccccc3o1)CSC2`, the max response was 9.15%.
Turning to `Cc1c(CC(=O)NCCCCCC(=O)O)c(=O)oc2cc3occ(-c4ccccc4)c3cc12`, the max response is -1.63%.
In the case of `O=C(CP(=O)(c1ccccc1)c1ccccc1)N1CCOCC1`, the max response is -5.81%.
As for `O=c1c2cc([N+](=O)[O-])ccc2nc2n1CCC2`, the max response was -3.29%.
Consider `CCN(CC)CCN1C(=O)C2C(C(=O)Nc3ccc(Br)cc3)C3C=CC2(O3)C1C(=O)NC1CCCCC1` (stereo unspecified), for which the max response is -5.6%.
The value for `CC(C)(C)OC(=O)N/N=C/c1ccc(C(=O)O)cc1` was 29.1% (active).
Consider `CC(C)CC(=O)Nc1ccc(Cc2ccncc2)cc1`, for which the max response was -2.52%.
Regarding `COc1cc(Br)c(-c2sc(Nc3ccccc3)n[n+]2-c2ccccc2)cc1OC`, the max response is 1.49%.
To `CN1CCc2ccccc2C1Cc1ccccc1NC(=O)c1sc2ccccc2c1Cl` (stereo unspecified) belongs 5.79%; to `CCN(CC)S(=O)(=O)c1ccc(N2CCOCC2)c(NC(=O)C2CSC3(C)CCC(=O)N23)c1` (stereo unspecified), 10.5%; to `O=C(OCc1ccccc1F)c1ccc2c(c1)OCCO2`, 33% (active).
With `Nc1c(Cl)cc(-c2csc(N3CCCC3c3nc4cc(Cl)c(Cl)cc4n3CCOCCO)n2)cc1Cl` (stereo unspecified), the max response was 2.13%.
To `CCCc1nnc(SCC(=O)N2C(C)CCCC2C)n1CC` (stereo unspecified) belongs 7.27%; to `CCOc1ccc(NC(=O)CSc2nncn2C)cc1`, 3.07%.
For the compound `O=C(COC(=O)c1c2c(nc3ccccc13)/C(=C\c1cccs1)CCC2)Nc1ccccc1Cl`, the max response is 10.2%.
To `COc1cc(OC)c(NC(=O)C2CCCN2C(=O)OCc2ccccc2)cc1Cl` (stereo unspecified) belongs -2.36%; to `COc1cccc(OCC(=O)NNC(=O)c2cnccn2)c1`, -1.98%; to `c1ccc(-c2csc(N3CCc4ccccc4C3)n2)cc1`, 36.5% (active).
For the compound `COc1cc(/C=N/NC(=S)Nc2cccnc2)cc(OC)c1O`, the max response is 14%.
Take `COc1ccc(CC(=O)Nc2ccc(-c3nnc(-c4ccccc4)o3)cc2)cc1`: the max response was 10.6% (active).
The value for `CNc1[nH]ncc1[N+](=O)[O-]` was 40.2% (active); that for `CC(=O)Nc1ccc(S(=O)(=O)NCC2CCC(C(=O)NCCc3ccccc3)CC2)cc1` (stereo unspecified) was -1.06%; that for `CCN(C(=O)CSc1nc2ccccc2n1CC)C1CCS(=O)(=O)C1` (stereo unspecified) was 1.92%.
As for `Cc1ccc(OCC(=O)Nc2ccc3oc(=O)ccc3c2)cc1C`, the max response was -4.02%.
On to `COC(=O)c1ccc(COC(=O)c2cnc(Cl)c(Cl)c2)cc1`, for which the max response is 34.6% (active).
The value for `Cc1cccc(N2CCN(C(=O)COCc3cc(-c4ccc5c(c4)OCO5)on3)CC2)c1C` was 13.7%.
To `CSc1ncccc1C(=O)N1CCCC(CCC(=O)NCc2ccccc2F)C1` (stereo unspecified) belongs -1.29%.
The value for `CN1C(=O)/C(=C\c2ccc(-c3ccccc3)o2)SC1=S` was 9.37% (active).
Consider `CCCCc1nc2cc(C(=O)N3CCCCC3CCO)ccc2o1` (stereo unspecified), for which the max response was 45.9% (active).
For the compound `Cc1cc(C)cc(N(CCC#N)C(=O)CN2C(=O)NC3(CCCC3)C2=O)c1`, the max response was 1.6%.
